# High-throughput results deposited in PubChem by National Center for Advancing Translational Sciences (NCATS).
# A selection: hits, their analogues and other compounds. The true share with any hit is near 19%.
# IL-1B inflam inh: qHTS for Inhibitors of Inflammasome Signaling: IL-1-beta AlphaLISA Primary Screen. activity change, % at 57.5 µM. THP-1 LPS/ATP IL-1B secretion, AlphaLISA, 16 h; hits give low values. 360,000 tested, 4.7% active; in the data active = activity change below about -50%; inconclusive = mostly about -30% to -49%
#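 Secreted IL-1B measured by AlphaLISA bead assay after 16 h compound exposure of THP-1 cells; compounds (final up to 57.5 uM) added 1 h before LPS (250 ng/mL) and ATP (1.25 mM) stimulation; lower signal means less secretion.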
# TDP1 cell CPT: qHTS for Inhibitors of human tyrosyl-DNA phosphodiesterase 1 (TDP1): qHTS in cells in presence of CPT; Potency, µM (series often up to 46.2 µM), inactives show at the highest dose activity change, negative = growth inhibition, most hits filed as inhibitors; chicken DT40 Tdp1-/-;hTDP1 cells + 20 nM CPT, ATP luminescence, 48 h; 420,000 tested, 12% active; also: potency is read from the fitted curve at half-maximal effect; nearly all actives have a fitted effect of over 55% in size
#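 Chicken DT40 Tdp1-/- cells complemented with human TDP1, 400 cells/well, exposed to compounds plus 20 nM camptothecin for at least 48 h at 37 C; viability read as ATP content by CellTiter-Glo luminescence.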
# TDP1 cell noCPT: qHTS for Inhibitors of human tyrosyl-DNA phosphodiesterase 1 (TDP1): qHTS in cells in absence of CPT; DT40 Tdp1-/- hTDP1 cells, no CPT, ATP luminescence, 48 h; Potency, µM (titrated, usually from 46.2 µM), for inactives: at the top dose activity change, negative = growth inhibition, actives largely listed as inhibitors; 420,000 tested, 15% active; AID 686978, 2013; also: potency is read from the fitted curve at half-maximal effect; nearly all actives have a fitted effect of over 55% in size
#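 Seeded 400 DT40-hTDP1 cells/well (vehicle DMSO, no 20 nM CPT); pinned compounds; ≥48 hr at 37 °C; CellTiter-Glo luminescence as viability measure.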
# HT1080 IDH1KD tx: qHTS for induction of synthetic lethality in tumor cells producing 2HG: qHTS for the HT-1080-IDH1KD cell line. 360,000 tested, 2% active. HT-1080 IDH1 knockdown viability, ATP luminescence, 48 h. Potency, µM (doses to about 46.1 µM), without a hit: at the top dose activity, negative = toxicity, actives largely listed as cytotoxic;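 also: potency is read from the fitted curve at half-maximal effect; 0% = DMSO wells and -100% = cell-free medium wells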
#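 Viability of IDH1-knockdown HT-1080 fibrosarcoma cells was assessed by CellTiter-Glo after 48 h at 37 °C with titrated compound; concentration-effect curves were classified by fit quality and response size.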
# HT1080NT lethal: qHTS for induction of synthetic lethality in tumor cells producing 2HG: qHTS for the HT-1080-NT fibrosarcoma cell line; HT-1080-NT fibrosarcoma viability, CellTiter-Glo ATP luminescence, 48 h; Potency, µM (doses to about 46.1 µM), inactives show at the top dose activity, negative = less viability, actives largely listed as cytotoxic; 360,000 tested, 1.6% active; AID 686970, 2013;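 also: NT is the 2HG producing partner of a matched IDH1 knockdown line; potency is read from the fitted curve at half-maximal effect; 0% = DMSO-treated cells and -100% = media-only wells without cells; nearly all actives have a fitted effect of over 55% in size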
#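 750 cells/well, RPMI + 5% FBS; 2 h settle, compound pin-transfer, 48 h at 37 degrees C. CellTiter-Glo 10 min RT, luminescence. Normalized to DMSO and media-only wells.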
# * hit, by the source's call; u = inconclusive; x = no result given; [ ] = dose if it differs, or a comment. Unless noted, calls follow the shape of the dose curve; as a rule, active = well fitted curve in the direction sought with a large enough effect; inconclusive = small, poorly fitted or top-dose-only effect, or another doubt; inactive = no such curve, though single readings can be large; an effect the other way counts as inactive or inconclusive. Unless noted, % is scaled to controls: 0 for no effect and ±100 for the full control effect.
SMILES,IL-1B inflam inh,TDP1 cell CPT,TDP1 cell noCPT,HT1080 IDH1KD tx,HT1080NT lethal
CCCCc1ccc(NC2=NCCCS2)cc1,-21,-73%,u,-19%,u
Cn1cccc1/C=C1/C(=O)NC(=S)N(Cc2ccc(F)cc2)C1=O,u,3.7µM*,2.6µM*,-7%,-26%
CN(C)S(=O)(=O)c1cccc(C(=O)N2CCC(C(=O)O)(c3ccccc3)CC2)c1,-1,6%,-4%,21%,18%
CC1CCN(CC(=O)c2cccc(C(F)(F)F)c2)CC1,-6,-12%,4%,3%,4%
CCN1C[C@]2(COC)CC[C@H](O)[C@@]34C5C[C@H]6[C@H](O)C5[C@](O)(C[C@H]6OC)[C@@H]([C@H](OC)C23)[C@@H]14 (some centres undefined),8,5%,0%,2%,-3%
N#Cc1ccc(NC(=S)N2Cc3ccccc3-n3nncc3C2)cc1,10,-26%,u,-7%,-4%
COC(=O)C1=C(c2cc3ccccc3o2)C[C@@H]2CC[C@H]1N2C(=O)N1CCC(O)CC1,6,u,23µM*,-5%,1%
O=C(Nc1ccc2nc(-c3cccs3)c(-c3cccs3)nc2c1)NC1CC1,u,u,18µM*,u,u
Cc1ccnc(-n2c(C)nc3ccccc3c2=O)c1,21,-28%,u,8%,-2%
CCCN1CCc2cccc3c2C1Cc1ccc(O)c(O)c1-3 (centres undefined),x,3.7µM*,-89%,x,x
C=CCNc1nnc(Sc2ncccc2[N+](=O)[O-])s1,-14,5.2µM*,7.3µM*,-19%,-31%
Cc1ccc2c(c1)NP(=S)(Oc1ccccc1)N2 (centres undefined),-6,-11%,-13%,16%,11%
O=c1c2ccccc2nc(-c2cccs2)n1-c1cnccn1,-8,7%,-7%,21%,3%
C#C[C@]1(O)CCC2C3CCC4=C/C(=N/OCC(=O)NC(C)C(=O)NC(CCSC)C(=O)O)CC[C@]4(C)C3CC[C@@]21C (some centres undefined),-25,-12%,4%,2%,14%
CC(C)C[C@@H]1CN(CCCC[C@H]2CNC(=O)C(=O)N2CCC2CCCCC2)C(=O)C(=O)N1CCC1CCCCC1,-14,-21%,-24%,9%,-13%
CCCCC[C@H]1CCCCC[C@@H](O)C[C@@H](O)[C@@H](O)/C=C/C(=O)O1,-1,10µM*,9.2µM*,-12%,-20%
c1cnc(N2CCCC3(CCNCC3)C2)nc1,x,-2%,-24%,x,x
Cc1cc(-c2ccc(C)c(S(=O)(=O)N3CCOc4ccc(Cl)cc43)c2)on1,x,21µM*,13µM*,x,x
COc1ccccc1-n1c(-c2ccccc2F)nc2ccccc2c1=O,-3,u,u,-14%,-10%
COCCOC(=O)C1=C(N)Oc2c(c(=O)oc3ccccc23)C1c1ccncc1 (centres undefined),14,-17%,-13%,5%,7%
Clc1ccc2c(c1)C(c1ccccc1Cl)=NCc1nnc(N3CCN(CCOc4ccccc4)CC3)n1-2,u,21µM*,16µM*,u,u
COc1ccc(C(=O)c2c(C)n(CCN3CCOCC3)c3ccccc23)cc1,x,u,24µM*,x,x
CCCCNC(=O)C1CCCN(Cc2nc(-c3ccc(Cl)cc3)oc2C)C1 (centres undefined),x,6.5µM*,4.1µM*,x,x
Cc1oc(-c2ccccc2Cl)nc1CN1C(=O)CN=C(c2ccccc2)c2ccccc21,u,u,21µM*,-13%,2%
O=C(Nc1ccc(F)c([N+](=O)[O-])c1)c1cccn(Cc2ccccc2)c1=O,x,-25%,u,x,x
SMILES,IL-1B inflam inh,TDP1 cell CPT,TDP1 cell noCPT,HT1080 IDH1KD tx,HT1080NT lethal
CC1(C)CC(=O)C2=C(C1)OC(N)=C([N+](=O)[O-])C2c1ccc(C#N)s1 (centres undefined),u,21µM*,u,-11%,-2%
COc1cc(CNCCc2c[nH]c3ccccc23)cc(OC)c1OC,u,u,u,-6%,-4%
C[C@]12CC[C@H]3[C@@H](CCC4=C(O)C(=O)CC[C@@H]43)[C@@H]1CC[C@@H]2OC(=O)CCC1CCCC1,x,-6%,-21%,x,x
O=c1c(C=Nc2cccnc2Cl)c(O)n(CCCCl)c(=O)n1C1CCCCC1,35,-6%,u,0%,2%
COC(=O)[C@@H](N)CCCN/C(N)=N/[N+](=O)[O-],x,u,-24%,x,x
COc1cc2c(cc1O)CC[C@@H]1[C@@H]2CC[C@]2(C)[C@@H](O)CC[C@@H]12,-11,1.8µM*,4.6µM*,u,u
Cc1ccc2c(Cl)cc(Cl)c(OCC(=O)N(C(C)C)C(C)C)c2n1,0,16µM*,18µM*,-11%,-18%
COC(=O)C1=C(c2cc3ccccc3s2)C[C@@H]2CC[C@H]1N2C(=O)NCC1CC1,11,u,16µM*,-2%,3%
Cc1ccc(-c2cc(-c3ccc(C)cc3)[n+](C)o2)cc1,0,0.46µM*,0.33µM*,u,-18%
CCOc1cc2[nH]c(=O)n(CCCCC(=O)N3CCN(c4cccc(Cl)c4)CC3)c(=O)c2cc1OCC,x,2.3µM*,5.2µM*,x,x
CN1C(=O)CN=C(c2ccccc2Cl)c2cc(Br)ccc21,7,-28%,-15%,-17%,0%
COC1=C(C)C(=O)O[C@]12C(=O)C(C)=C1CCCCN3[C@H]([C@@H]4C[C@H](C)C(=O)O4)CC[C@]132,26,-29%,-1%,7%,10%
O=C1NC(=O)N(Cc2ccccc2)C(=O)/C1=C\c1ccco1,-6,21µM*,13µM*,-14%,-25%
Cc1cc(OCC(=O)N2CCC(C(=O)O)CC2)c2c3c(c(=O)oc2c1)CCCC3,4,-6%,-6%,7%,1%
CCCCc1ccc(NC(=O)c2ccc3c(c2)CCN3S(=O)(=O)CC)cc1,x,7.3µM*,3.7µM*,x,x
O=[N+]([O-])c1ccc(NCc2ccccc2)c2nonc12,34,-28%,-13%,-9%,-10%
CC(=O)N1CC(=O)Nc2ccc(Cl)cc2C1c1ccc(F)cc1 (centres undefined),40,5%,-4%,-6%,4%
c1cc(OCCN2CC2)ccn1,14,3.3µM*,7.3µM*,-13%,-6%
CC(C)C[C@H](NP(=O)(O)O[C@@H]1O[C@@H](C)[C@H](O)[C@@H](O)[C@H]1O)C(=O)N[C@@H](Cc1c[nH]c2ccccc12)C(=O)O,-2,0%,-1%,7%,19%
COCCCn1c(N)c(C(=O)OC(C)COC)c2nc3ccccc3nc21 (centres undefined),-20,-8%,-17%,-3%,-4%
CN(C)C(=O)Oc1ccc(OCc2nc3ccccc3[nH]2)cc1,-5,9.2µM*,10µM*,6.5µM*,7.3µM*
